According to the supplement of paper PMC9446081:
The campaign covered roughly 39,000 compounds. About 220 (0.56%) showed activity. The full list was thinned out, with actives kept by preference. Unmarked numbers belong to inactive results.

test system: Escherichia coli K-12 BW25113; assay: relative growth (OD600 normalised to plate interquartile mean) (fraction); higher = less growth inhibition, active = 0.2 or less; details: 50 µM; LB; incubation time: overnight (16-24 h)
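Also: Wild-type cells incubated without shaking, value is the mean of two biological replicates.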

With `CO/N=C1\CN(c2nc3c(cc2F)c(=O)c(C(=O)O)cn3C2CC2)C[C@@H]1CN` the relative growth was 0.154 (active).
With `CON=C1CN(c2nc3c(cc2F)c(=O)c(C(=O)O)cn3C2CC2)CC1CN.CS(=O)(=O)O` (stereo not given) the relative growth was 0.0419 (active).
In the case of `CCN1CCN(C(=O)NC(C(=O)NC2C(=O)N3C2SC(C)(C)C3C(=O)[O-])c2ccccc2)C(=O)C1=O.[Na+]` (stereo not given), the relative growth is reported as 0.0465 (active).
With `CC1(C)S[C@@H]2[C@H](NC(=O)[C@H](NC(=O)N3CCNC3=O)c3ccccc3)C(=O)N2[C@H]1C(=O)O` the relative growth was 0.0984 (active).
In the case of `Cn1cc(-c2[nH]c3cc(NC(=O)[C@H](N)C4CCCCC4)cc4c3c2C=NNC4=O)cn1`, the relative growth is reported as 0.161 (active).
In the case of `CNC1C(O)C(NC)C2OC3(O)C(=O)CC(C)OC3OC2C1O.Cl.Cl` (stereo not given), the relative growth is reported as 0.048 (active).
With `CN[C@@H]1[C@H](O)[C@H](NC)[C@H]2O[C@@]3(O)C(=O)C[C@@H](C)O[C@H]3O[C@@H]2[C@H]1O` the relative growth was 0.0458 (active).
With `CN[C@@H]1[C@H](O[C@H]2[C@H](O[C@@H]3[C@@H](O)[C@H](O)[C@@H](NC(=N)N)[C@H](O)[C@H]3NC(=N)N)O[C@@H](C)[C@]2(O)CO)O[C@@H](CO)[C@H](O)[C@H]1O.CN[C@@H]1[C@H](O[C@H]2[C@H](O[C@@H]3[C@@H](O)[C@H](O)[C@@H](NC(=N)N)[C@H](O)[C@H]3NC(=N)N)O[C@@H](C)[C@]2(O)CO)O[C@@H](CO)[C@H](O)[C@H]1O` the relative growth was 0.11 (active).
For `CNC1C(OC2C(OC3C(O)C(O)C(NC(=N)N)C(O)C3NC(=N)N)OC(C)C2(O)CO)OC(CO)C(O)C1O.O=S(=O)(O)O` (stereo not given), the relative growth was 0.0643 (active).
With `Cc1nnc(SCC2=C(C(=O)[O-])N3C(=O)C(NC(=O)Cn4cnnn4)C3SC2)s1.[Na+]` (stereo not given) the relative growth was 0.0433 (active).
In the case of `Cc1nnc(SCC2=C(C(=O)O)N3C(=O)[C@@H](NC(=O)Cn4cnnn4)[C@H]3SC2)s1`, the relative growth is reported as 0.0386 (active).
For `O=C(Cn1cnnn1)NC1C(=O)N2C(C(=O)O)=C(CSc3nncs3)CSC12` (stereo not given), the relative growth was 0.0457 (active).

Compared with `C[C@H]1CN([C@@H](C)CO)C(=O)Cc2cc(NC(=O)NC3CCCCC3)ccc2O[C@H]1CN(C)S(=O)(=O)c1cn(C)cn1`, `C[C@H]1CN([C@@H](C)CO)C(=O)c2cc(NC(=O)C3CC3)ccc2O[C@@H]1CN(C)S(=O)(=O)c1cn(C)cn1` is lower in relative growth: 0.985 for the first, 0.941 for the second.

First: C[C@H]1CN([C@@H](C)CO)C(=O)c2cc(NC(=O)Cc3ccccc3)ccc2O[C@@H]1CN(C)S(=O)(=O)c1cccs1
Second: C[C@@H]1CN([C@H](C)CO)C(=O)c2cc(NC(=O)C3CC3)ccc2O[C@@H]1CN(C)S(=O)(=O)c1ccccc1
The relative growth of the first is higher: 0.993 for the first, 0.987 for the second.

Going from `Nc1ccc(OCC(=O)N2CCOCC2)cc1` to `OC[C@@H]1CN(CCN2CCOCC2)C[C@H](n2cnc3c(NC4CCC4)ncnc32)O1`, the relative growth falls from 1.03 to 0.936.

Compared with `CC(C)NC(=O)Nc1ccc2c(c1)C(=O)N([C@H](C)CO)C[C@@H](C)[C@H](CN(C)Cc1ccc(C(F)(F)F)cc1)OCCCC[C@@H](C)O2`, `C[C@@H]1CCCCO[C@H](CN(C)Cc2ccc(C(F)(F)F)cc2)[C@H](C)CN([C@@H](C)CO)C(=O)c2cc(NS(=O)(=O)c3ccc(Cl)cc3)ccc2O1` is higher in relative growth: 1.02 for the first, 1.03 for the second.

First: CCOc1ccc2c(c1)-c1c(ssc1=S)C(C)(C)N2C
Second: COc1ccc(NC(=O)Nc2ccc3c(c2)C(=O)N([C@@H](C)CO)C[C@H](C)[C@H](CN(C)S(C)(=O)=O)O3)cc1
The relative growth of the first is higher: 0.993 for the first, 0.991 for the second.

Compared with `CC1(C)SC2C(NC(=O)C(C(=O)[O-])c3ccccc3)C(=O)N2C1C(=O)[O-].[Na+].[Na+]` (stereo not given), `CC1(C)SC2C(NC(=O)C(NC(=O)N3CCNC3=O)c3ccccc3)C(=O)N2C1C(=O)[O-].[Na+]` (stereo not given) is lower in relative growth: 1.1 for the first, 0.263 for the second.

First: CC1(C)S[C@H]2[C@@H](NC(=O)[C@@H](NC(=O)N3CCN(S(C)(=O)=O)C3=O)c3ccccc3)C(=O)N2[C@@H]1C(=O)O
Second: CCN1CCN(C(=O)N[C@@H](C(=O)N[C@@H]2C(=O)N3[C@@H]2SC(C)(C)[C@@H]3C(=O)O)c2ccccc2)C(=O)C1=O
The relative growth of the first is lower: 0.237 for the first, 0.606 for the second.

Going from `C[C@@H]1CN([C@H](C)CO)C(=O)CCCn2cc(nn2)CO[C@H]1CN(C)C(=O)C1CC1` to `C[C@@H]1CN([C@H](C)CO)C(=O)CCCn2nncc2CO[C@H]1CN(C)S(=O)(=O)c1ccc(-c2ccccc2)cc1`, the relative growth falls from 1.02 to 0.979.

Compared with `Cn1nc(-c2ccccn2)nc2c(=O)n(C)c(=O)nc1-2`, `Cc1ccc(S(=O)(=O)N(C)C[C@H]2Oc3c(NC(=O)c4ccncc4)cccc3C(=O)N([C@@H](C)CO)C[C@H]2C)cc1` is higher in relative growth: 0.933 for the first, 1.01 for the second.

First: C[C@@H]1CCCCO[C@H](CN(C)Cc2ccccc2)[C@H](C)CN([C@@H](C)CO)C(=O)c2cc(NS(=O)(=O)c3cccs3)ccc2O1
Second: COc1ccc(CN(C)C[C@@H]2OCCCC[C@H](C)Oc3ccc(NS(=O)(=O)c4ccc(OC)cc4)cc3C(=O)N([C@H](C)CO)C[C@H]2C)cc1
The relative growth of the first is lower: 0.975 for the first, 0.994 for the second.

Compared with `C[C@@H]1CN([C@H](C)CO)S(=O)(=O)c2ccc(-c3cccc(C#N)c3)cc2O[C@@H]1CN(C)C(=O)c1ccncc1`, `C[C@H](CO)N1C[C@H](C)[C@@H](CN(C)Cc2ccc3c(c2)OCO3)Oc2ccc(NC(=O)c3ccncc3)cc2CC1=O` is higher in relative growth: 1 for the first, 1.01 for the second.

First: C[C@@H]1CN([C@H](C)CO)C(=O)Cc2cc(NS(=O)(=O)c3cccs3)ccc2O[C@@H]1CN(C)Cc1ccc(Cl)c(Cl)c1
Second: Cc1noc(C)c1S(=O)(=O)Nc1ccc2c(c1)CC(=O)N([C@@H](C)CO)C[C@@H](C)[C@H](CN(C)S(C)(=O)=O)O2
The relative growth of the first is higher: 1.01 for the first, 0.975 for the second.

Going from `O=C(C[C@@H]1CC[C@H](NC(=O)c2cnccn2)[C@@H](CO)O1)NCc1ccccc1F` to `O=C(C[C@@H]1C=C[C@H](NC(=O)c2cnccn2)[C@H](CO)O1)NCc1ccccc1F`, the relative growth rises from 0.993 to 1.03.

Compared with `C[C@@H]1CN([C@@H](C)CO)C(=O)c2cc(NC(=O)Nc3ccc4c(c3)OCO4)ccc2O[C@@H](C)CCCCO[C@@H]1CN(C)C(=O)NC1CCCCC1`, `CCCN(C)C[C@@H]1OCCCC[C@@H](C)Oc2ccc(NC(=O)Nc3ccc4c(c3)OCO4)cc2C(=O)N([C@H](C)CO)C[C@H]1C` is lower in relative growth: 1.04 for the first, 1.03 for the second.

Compared with `O=c1c(O[C@@H]2O[C@H](CO)[C@@H](O)[C@H](O)[C@H]2O)c(-c2ccc(O)c(O)c2)oc2cc(O)cc(O)c12`, `CN[C@@H]1[C@H](O[C@H]2[C@H](O[C@@H]3[C@@H](O)[C@H](O)[C@@H](NC(=N)N)[C@H](O)[C@H]3NC(=N)N)O[C@@H](C)[C@]2(O)C=O)O[C@@H](CO)[C@H](O)[C@H]1O` is lower in relative growth: 1.04 for the first, 0.972 for the second.

Compared with `CC(C)NC(=O)Nc1cccc2c1O[C@H](CN(C)Cc1ccc(-c3ccccc3)cc1)[C@@H](C)CN([C@@H](C)CO)C2=O`, `Cc1ccc(S(=O)(=O)N(C)C[C@H]2Oc3c(NC(=O)NC(C)C)cccc3C(=O)N([C@@H](C)CO)C[C@H]2C)cc1` is lower in relative growth: 0.997 for the first, 0.992 for the second.

Going from `C[C@H]1CCCCO[C@H](CN(C)Cc2ccncc2)[C@@H](C)CN([C@@H](C)CO)C(=O)c2cc(NC(=O)C3CCCCC3)ccc2O1` to `C[C@@H]1CN([C@H](C)CO)C(=O)c2cc(NC(=O)NC3CCCCC3)ccc2O[C@@H](C)CCCCO[C@@H]1CN(C)Cc1ccncc1`, the relative growth rises from 0.956 to 0.996.

Going from `COc1ccc(S(=O)(=O)Nc2cccc3c2O[C@@H](CN(C)C(=O)NC(C)C)[C@H](C)CN([C@H](C)CO)C3=O)cc1` to `COc1ccc(S(=O)(=O)N(C)C[C@@H]2Oc3ncc(C#Cc4ccc(OC)c(OC)c4)cc3C(=O)N([C@H](C)CO)C[C@@H]2C)cc1`, the relative growth falls from 0.978 to 0.91.

First: CN[C@H]1[C@@H](O[C@H]2[C@@H](O[C@H]3[C@@H](O)[C@@H](O)[C@@H](NC(=N)N)[C@@H](O)[C@@H]3NC(=N)N)O[C@@H](C)[C@@]2(O)C=O)O[C@@H](CO)[C@@H](O)[C@@H]1O.CN[C@H]1[C@@H](O[C@H]2[C@@H](O[C@H]3[C@@H](O)[C@@H](O)[C@@H](NC(=N)N)[C@@H](O)[C@@H]3NC(=N)N)O[C@@H](C)[C@@]2(O)C=O)O[C@@H](CO)[C@@H](O)[C@@H]1O.O=S(=O)(O)O.O=S(=O)(O)O.O=S(=O)(O)O
Second: CNC1C(OC2C(OC3C(O)C(O)C(NC(=N)N)C(O)C3NC(=N)N)OC(C)C2(O)C=O)OC(CO)C(O)C1O.O=S(=O)(O)O (stereo not given) [STREPTOMYCIN SULFATE [5mM; 10% aq DMSO + 5mM ethanolamine]]
The relative growth of the first is lower: 0.372 for the first, 1.11 for the second.

First: CN[C@@H]1[C@H](O[C@H]2[C@H](O[C@H]3[C@H](O)[C@@H](O)[C@H](NC(=N)N)[C@@H](O)[C@@H]3NC(=N)N)O[C@@H](C)[C@]2(O)C=O)O[C@@H](CO)[C@H](O)[C@H]1O
Second: C[C@@H]1CN([C@H](C)CO)C(=O)Cc2cc(NC(=O)CCCN(C)C)ccc2O[C@@H]1CN(C)S(=O)(=O)c1ccc(Cl)cc1
The relative growth of the first is lower: 0.888 for the first, 0.973 for the second.

Going from `CC(=O)OCC1=C(C(=O)O)N2C(=O)[C@@H](NC(=O)CSc3ccncc3)[C@H]2SC1` to `Cc1nnc(SCC2=C(C(=O)O)N3C(=O)[C@@H](N)[C@H]3SC2)s1`, the relative growth falls from 1.05 to 1.

`Cc1noc(C)c1S(=O)(=O)N(C)C[C@H]1Oc2c(NC(=O)C3CCCCC3)cccc2C(=O)N([C@@H](C)CO)C[C@H]1C` gave a relative growth of 1.01.
